# From PubChem BioAssay (NCI)
# The panel holds about 83,000 compounds, 20% with a hit somewhere; the sample as a whole holds those more often.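 Results are percent growth after 48 hours of single-concentration exposure. 100 means growth as in untreated cells, lower positive values show inhibition; negative values down to -100 show cell death.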 A number with no mark means an inactive call. The source made the active and inactive calls. The calls were made as follows: active = growth percent below 10; inactive = the rest.
# What was measured:
# Experiment in all cases: NCI-60 one-dose screen, 48 h (100 = growth as untreated, 0 = no growth, -100 = all killed)
# Settings in all cases: 10 µM
# NCI-H23 lung = system: NCI-H23 lung
# NCI-H226 lung = system: NCI-H226 lung
# NCI-H322M lung = system: NCI-H322M lung
# HOP-62 NSCLC = system: HOP-62 NSCLC
# NCI-H460 lung = system: NCI-H460 lung
# HOP-92 NSCLC = system: HOP-92 NSCLC
# NCI-H522 lung = system: NCI-H522 lung
# A549/ATCC NSCLC = system: A549/ATCC NSCLC
# 786-0 renal = system: 786-0 renal
# COLO 205 colon = system: COLO 205 colon
# DU-145 prostate = system: DU-145 prostate
# K-562 leukemia = system: K-562 leukemia
# MALME-3M melanoma = system: MALME-3M melanoma
# MDA-MB-231 breast = system: MDA-MB-231 breast
# RXF 393 renal = system: RXF 393 renal
# SF-268 CNS = system: SF-268 CNS
# SF-295 CNS = system: SF-295 CNS
# SF-539 CNS = system: SF-539 CNS
# UACC-257 melanoma = system: UACC-257 melanoma
# M14 melanoma = system: M14 melanoma
SMILES,growth (NCI-H23 lung),growth (NCI-H226 lung),growth (NCI-H322M lung),growth (HOP-62 NSCLC),growth (NCI-H460 lung),growth (HOP-92 NSCLC),growth (NCI-H522 lung),growth (A549/ATCC NSCLC),growth (786-0 renal),growth (COLO 205 colon),growth (DU-145 prostate),growth (K-562 leukemia),growth (MALME-3M melanoma),growth (MDA-MB-231 breast),growth (RXF 393 renal),growth (SF-268 CNS),growth (SF-295 CNS),growth (SF-539 CNS),growth (UACC-257 melanoma),growth (M14 melanoma)
O=C(Nc1ccc(I)cc1)Nc1nc2ccc([N+](=O)[O-])cc2s1,-95.9% (active),-74.2% (active),-86.6% (active),-90.4% (active),-72.1% (active),-87.9% (active),-89.4% (active),-91.6% (active),-100% (active),-92.2% (active),-100% (active),-82.8% (active),-99.7% (active),-100% (active),-95.1% (active),-83.7% (active),-95.4% (active),-99.7% (active),-91% (active),-100% (active)
Cn1cc(-c2cc(N)n3nc(-c4c[nH]c5ccc(Br)cc45)cc3n2)c2cc(Br)cnc21,-81.5% (active),-55.3% (active),11.7%,-69.2% (active),2.27% (active),-63.2% (active),-72% (active),-45.8% (active),-75% (active),-90.9% (active),-75.6% (active),-27.4% (active),-92.1% (active),-82.5% (active),-71.2% (active),-22.5% (active),-86.4% (active),-97.6% (active),-65.4% (active),-90.6% (active)
CC(C)CCSc1nc(NC2CC2)c(C#N)c(-c2ccc(C(C)C)cc2)n1,101%,106%,113%,94.9%,120%,114%,90.7%,106%,93.6%,126%,120%,100%,108%,105%,113%,121%,100%,101%,103%,109%
O=C(c1ccc(Cl)cc1)C1[C@H](c2ccc(Br)cc2)[C@@H](c2ccccc2)NC12C(=O)Nc1ccccc12 (stereo not given in full),-35.9% (active),-72.4% (active),19.9%,-18.9% (active),-33.8% (active),-18% (active),-4.55% (active),15%,-4.41% (active),-88.9% (active),12.4%,-15.7% (active),-35.9% (active),-60.1% (active),-59.8% (active),12.1%,-54.5% (active),-57.7% (active),-2.88% (active),29.4%
COc1ccc(CCN2C(=O)/C(=C/c3csc(C#N)n3)SC2=S)cc1,24.3%,98.5%,86.4%,83.5%,68.2%,-5.5% (active),-69.8% (active),89%,-55.2% (active),-75% (active),0.405% (active),1.79% (active),7.27% (active),15.8%,-3.89% (active),33.2%,77.5%,-17.3% (active),-35.3% (active),-40.6% (active)
N#Cc1c(NC(=O)c2cccc(C(F)(F)F)c2)sc2c1CCC(O)=C2,22.3%,54.7%,49.2%,55%,30.3%,11.2%,11.2%,35.7%,62.1%,90.2%,50.1%,14.5%,19.3%,39.6%,50.7%,38.6%,35.3%,48.1%,30.1%,36.8%
O=c1oc2ccc(-c3ccc(F)cc3F)cc2c(=O)n1-c1ccc(F)cc1,-27.8% (active),-6.57% (active),1.43% (active),-20.9% (active),2.62% (active),-23.8% (active),-7.06% (active),17.8%,8.17% (active),83.2%,14.5%,5.98% (active),-21.2% (active),-5.38% (active),-10.4% (active),2.76% (active),-19.3% (active),-3.51% (active),15.5%,18.3%
COc1cc(NC(=O)c2cc(-c3ccc(F)cc3F)ccc2O)cc(OC)c1OC,26.2%,50.9%,38.4%,24%,22.5%,-11.8% (active),7.09% (active),37.1%,54%,116%,34.3%,14%,17.4%,47.5%,75.9%,25.9%,65.5%,50.8%,55.3%,55.8%
